Bioassay records as filed in PubChem.
MITF inhib: inhibitors of MITF; TRPM1 promoter luciferase, luminescence, 24 h; inhibition, % (concentration not given with the values); 0.28% of 37,000 active; AID 2240; in the data active = inhibition above about 85%;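 also: human melanocyte line stably carrying TRPM1 promoter luciferase reporter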
NOMO-1 viab: STK33 inhibitor candidate reducing NOMO-1 cell viability | NOMO-1 AML viability, CellTiter-Glo luminescence, 72 h | inhibition, % (test concentration not listed) | 7.5% of 37,000 active; in the data active = inhibition above about 80%
Hedgehog inh: Sonic Hedgehog pathway inhibition | Shh-LIGHT2 Gli-luciferase reporter, 30 h | 2.1% of 22,000 active | inhibition, % (test concentration not listed);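 active = mean inhibition across valid replicates above about 65%, limit read from the data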;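 also: pathway switched on by Shh-conditioned medium diluted 1 in 25 in low serum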
The depositor's hits bear a star; ? = inconclusive; · = not tested or not shown. Rows were chosen to be rich in hits. Some 7.8% of all compounds tested hit in one or more screens of this group.

SMILES | MITF inhib | NOMO-1 viab | Hedgehog inh
C[C@H]1CN([C@@H](C)CO)C(=O)Cc2cc(NC(=O)CCCCCC(=O)Nc3ccccc3N)ccc2O[C@H]1CN(C)Cc1ccc(Cl)c(Cl)c1 | 2.8 | 126.9* | ·
C[C@@H]1CCCCO[C@H](CN(C)S(=O)(=O)c2ccc(F)cc2)[C@@H](C)CN([C@H](C)CO)C(=O)c2cc(NS(=O)(=O)c3ccc(Cl)cc3)ccc2O1 | 18.1 | 67.0 | 12.9
C[C@H](CO)N1C[C@H](C)[C@H](CN(C)C(=O)Nc2ccccc2)Oc2ccc(NC(=O)CCCN(C)C)cc2C1=O | -12.8 | 22.2 | ·
Cc1noc(C)c1S(=O)(=O)N(C)C[C@H]1Oc2ccc(NS(=O)(=O)c3cccs3)cc2CC(=O)N([C@@H](C)CO)C[C@@H]1C | 3.2 | -28.5 | ·
COc1ccc2cc3[n+](cc2c1OC)CCc1cc2c(cc1-3)OCO2 | 50.5 | 110.0* | 16.6
O=C(CSCc1nc2ccccc2[nH]1)Nc1cccc(C(F)(F)F)c1 | 21.9 | 6.0 | ·
C[C@@H]1CN([C@H](C)CO)C(=O)Cc2cc(NC(=O)Cn3cnnn3)ccc2O[C@@H]1CN(C)Cc1ccc(-c2ccccc2)cc1 | 11.3 | 30.7 | -18.7
COC(=O)c1ccc(Cl)c(NC(=O)CN(c2cccc(Cl)c2)S(C)(=O)=O)c1 | 24.9 | 129.2* | ·
COC(=O)c1ccc(NC(=O)CCC(=O)c2ccc(Br)cc2)cc1 | 1.1 | 13.4 | ·
C[C@H]1C[C@@H]2[C@H]([C@@H](O)C[C@@]3(C)[C@H]2CC[C@]3(O)C(=O)CO)[C@@]2(C)C=CC(=O)C=C12 | -31.5 | -15.5 | 69.5*
CSc1nsc(SCc2cnc(C)nc2N)n1 | 7.8 | 13.9 | ·
C[C@@H]1CN([C@H](C)CO)C(=O)Cc2cc(NC(=O)CCCCCC(=O)Nc3ccccc3N)ccc2O[C@H]1CN(C)Cc1ccc2c(c1)OCO2 | -16.3 | 49.4 | ·
COc1cccc(C(Nc2cc(C)ccn2)c2ccc3ccc(C)nc3c2O)c1 (configuration not stated) | 29.0 | 96.6* | ·
C[C@@H]1CN([C@@H](C)CO)C(=O)c2cccc(NC(=O)Nc3ccc(C(F)(F)F)cc3)c2O[C@@H]1CN(C)Cc1ccc(C(=O)Nc2ccccc2N)cc1 | -27.5 | 128.4* | ·
Cc1ccnc(NC(c2cc(C)ccc2C)c2ccc3ccc(C)nc3c2O)c1 (configuration not stated) | 11.3 | 40.6 | ·
C[C@@H]1CN([C@H](C)CO)C(=O)c2cccc(NC(=O)Nc3ccc4c(c3)OCO4)c2O[C@H]1CN(C)Cc1ccc(C(=O)Nc2ccccc2N)cc1 | 22.1 | 126.9* | ·
CCOc1ccccc1NC(=O)C(C)Oc1ccc(OC)cc1 (configuration not stated) | 24.3 | 105.1* | ·
O=C1C(Cc2ccc(-c3nn[nH]n3)cc2)=C(c2ccccc2)S(=O)(=O)c2ccccc21 | 13.9 | 43.3 | 106.7*
C[C@H]1CN([C@@H](C)CO)C(=O)c2cc(NC(=O)CCCCCC(=O)Nc3ccccc3N)ccc2O[C@@H]1CN(C)Cc1ccncc1 | -8.3 | 18.8 | ·
COc1ccc(NC(=O)N(C)C[C@H]2OCCCC[C@@H](C)Oc3ccc(NS(=O)(=O)c4ccc(F)cc4)cc3C(=O)N([C@H](C)CO)C[C@@H]2C)cc1 | -28.5 | 25.2 | -4.2
Fc1cc(F)c(NC(=S)N2CCOCC2)c(F)c1 | 10.6 | -17.4 | -25.7
COc1ccc(C(=O)NCCSc2ccccn2)cc1 | 39.5 | 24.8 | ·
Cc1c(Cl)c(O)c(Cl)c(C)c1N(S(=O)(=O)c1ccccc1)S(=O)(=O)c1ccccc1 | 3.5 | 14.1 | 36.5
Cc1oc2c(c1C(=O)NCCc1ccccc1)C(=O)c1ccccc1C2=O | 2.8 | 32.2 | -16.6
COc1ccc(S(=O)(=O)Nc2ccc3c(c2)CC(=O)N([C@H](C)CO)C[C@@H](C)[C@@H](CN(C)Cc2ccc(C(F)(F)F)cc2)O3)cc1 | -1.0 | 119.3* | 14.2
SMILES | MITF inhib | NOMO-1 viab | Hedgehog inh
C[C@@H]1CN([C@H](C)CO)C(=O)c2cccc(NC(=O)Nc3ccc(C(F)(F)F)cc3)c2O[C@@H]1CN(C)Cc1ccc2c(c1)OCO2 | 0.6 | 103.5* | -25.4
Cc1ccc(S(=O)(=O)N[C@@H](Cc2ccccc2)C(=O)CCl)cc1 | 83.1 | 120.1* | 95.4*
O=C(O)C1CCCN1C(=O)c1cncc(Br)c1 (configuration not stated) | 69.8 | -10.7 | ·
COc1ccc(S(=O)(=O)N(C)C[C@H]2Oc3c(NS(=O)(=O)c4ccc(F)cc4)cccc3C(=O)N([C@@H](C)CO)C[C@H]2C)cc1 | 1.4 | 26.1 | 7.4
C[C@H](CO)N1C[C@H](C)[C@@H](CN(C)Cc2ccc(C(=O)Nc3ccccc3N)cc2)Oc2c(NC(=O)c3ccncc3)cccc2C1=O | 18.8 | 38.9 | ·
COC(=O)c1ccc(Cl)c(NC(=O)CN(c2cccc(F)c2)S(C)(=O)=O)c1 | 5.8 | ? | ·
Cc1c(/C=C/c2ccc(Cl)cc2Cl)c(=O)n(-c2ccccc2)n1C | 19.7 | 38.4 | -18.9
Cc1ccc(S(=O)(=O)NCC(=O)N2CCC(C)CC2)cc1 | 4.4 | 2.2 | ·
CC(CC(O)C1OC1(C)C)[C@@H]1CCC2(C)C3=CCC4C(C)(C)C(=O)CCC4(C)C3CC[C@@]12C (some centres not stated) | 59.9 | 101.4* | 23.4
COc1ccc(NC(=O)Nc2ccc3c(c2)CC(=O)N([C@H](C)CO)C[C@@H](C)[C@@H](CN(C)S(=O)(=O)c2ccc(OC)cc2)O3)cc1 | 12.3 | -14.0 | 12.8
